Test results published in PubChem BioAssay AID720664 (National Center for Advancing Translational Sciences (NCATS), 2013).
Records with an inconclusive call do not appear. Calls of active or inactive are those of the source. Calls follow the shape of the dose curve; as a rule, active = well fitted inhibition curve with a large enough effect; inconclusive = small, poorly fitted or top-dose-only effect; inactive = flat fitted curve, though single readings scatter.

What follows are compounds tested against Galactokinase (Homo sapiens) (UniProt P51570) (assay: qHTS for Inhibitors of Human Galactokinase (GALK): SAR round 3). Details: ADP detection luminescence, 1 h; series mostly up to 57.5 µM; activity change, negative = inhibition: at the top concentration.
Sequence of Galactokinase (Homo sapiens) (P51570 whole entry, looked up): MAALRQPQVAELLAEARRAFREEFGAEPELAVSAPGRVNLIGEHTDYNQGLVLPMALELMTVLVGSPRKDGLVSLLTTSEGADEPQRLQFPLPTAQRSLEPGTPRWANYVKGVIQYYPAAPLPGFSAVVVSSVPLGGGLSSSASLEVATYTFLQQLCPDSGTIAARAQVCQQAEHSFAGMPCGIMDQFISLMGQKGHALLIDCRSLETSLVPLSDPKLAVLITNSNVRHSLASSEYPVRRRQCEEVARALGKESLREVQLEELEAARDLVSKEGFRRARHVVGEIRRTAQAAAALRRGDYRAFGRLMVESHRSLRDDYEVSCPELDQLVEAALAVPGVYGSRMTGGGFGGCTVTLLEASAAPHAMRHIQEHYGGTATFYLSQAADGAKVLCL
Summary of the method: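 Human GALK (5 nM) with 35 µM ATP and 100 µM galactose in 20 mM HEPES pH 8.0, 5 mM MgCl2, 60 mM NaCl reacted 1 h at room temperature. Luminescent ADP detection was used; qHTS retest of cherry-picked actives.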

Activity change, negative = inhibition, inactive:
O=C1CCCC2=C1C(c1[nH]ncc1Cl)N=C(Nc1nc3cc(F)ccc3o1)N2 (stereo not drawn) 0.642%
O=C1C2=C(CN1c1ccccc1)NC(Nc1nc3ccccc3o1)=NC2c1ccccc1Cl (stereo not drawn) -6.41%
O=C1CC(c2ccccc2)CC2=C1C1(CCCCC1)N=C(Nc1nc3ccccc3o1)N2 (stereo not drawn) 3.27%
CC1=C(C(=O)c2ccccc2)C(c2ccccc2Cl)N=C(Nc2nc3ccccc3o2)N1 (stereo not drawn) -4.91%
COc1ccc2oc(NC3=NC(c4[nH]ncc4Cl)C4=C(CCCC4=O)N3)nc2c1 (stereo not drawn) 3%
O=C1CCCC2=C1C1(CCCC1)N=C(Nc1nc3cc(Cl)ccc3o1)N2 -24.4%
O=C(Nc1ncc([S+](=O)([O-])N2CCOCC2)s1)c1cccc(Br)c1 -2.8%
O=C1CCCC2=C1C1(CCCC1)N=C(Nc1nc3cc4ccccc4cc3o1)N2 1.6%
O=C1CCCC2=C1C(c1ccncc1)N=C(Nc1nc3ccccc3o1)N2 (stereo not drawn) -5.76%
O=C1CCCC2=C1C(c1[nH]ncc1Cl)N=C(Nc1ccccc1)N2 (stereo not drawn) 1.36%
Cn1c(NC2=NC3(CCCC3)C3=C(CCCC3=O)N2)nc2ccccc21 3.5%
Cc1nc(NC2=NC(c3ccccc3Cl)C3=C(CCCC3=O)N2)oc1C (stereo not drawn) 2.17%
O=C1CCCC2=C1C(c1[nH]ncc1Cl)NC(=NCc1ncc[nH]1)N2 (stereo not drawn) 1.65%
O=C1CCCC2=C1C(c1[nH]ncc1Cl)NC(=NCc1ccoc1)N2 (stereo not drawn) 2.25%
O=C1CCCC2=C1C(c1[nH]ncc1Cl)N=C(Nc1nc3cccc(Cl)c3o1)N2 (stereo not drawn) 4.36%
O=C1CCCC2=C1C(c1[nH]ncc1Cl)NC(=NCc1ccncc1)N2 (stereo not drawn) -0.0488%
O=C1CC(c2ccccc2)CC2=C1C1(CCCC1)N=C(Nc1nc3ccccc3o1)N2 (stereo not drawn) -1.13%
Cc1cccc(C2N=C(Nc3nc4ccccc4o3)NC3=C2C(=O)CCC3)c1 (stereo not drawn) -18%
CC(C)c1nc(Nc2nc3ccccc3o2)nc2c1CCCC2 -2.24%
COc1ccc(C2N=C(Nc3nc4ccccc4o3)NC3=C2C(=O)CCC3)cc1 (stereo not drawn) -7.29%
O=C1CCCC2=C1C(c1ccccc1Cl)N=C(Nc1ncc(-c3ccccc3)o1)N2 (stereo not drawn) 8.02%
CC1=C(C(=O)Nc2ccc(Cl)cc2)C(c2ccccc2Br)N=C(Nc2nc3ccccc3o2)N1 (stereo not drawn) -19.1%
CC1=C(C(=O)NC2CC2)C(c2nn(C)cc2Cl)N=C(Nc2nc3ccccc3o2)N1 (stereo not drawn) -29.6%
O=C1CCCC2=C1C(c1cccc(Cl)c1)N=C(Nc1nc3ccccc3o1)N2 (stereo not drawn) -2.3%
O=C1CCCC2=C1C(c1[nH]ncc1Cl)N=C(Nc1nc3c(Cl)cccc3o1)N2 (stereo not drawn) -2.85%
O=C1CCCC2=C1C(c1[nH]ncc1Cl)N=C(Nc1nc3ccc(Cl)cc3o1)N2 (stereo not drawn) -5.94%
O=C1CCCC2=C1C(c1[nH]ncc1Cl)N=C(Nc1nc3cc([S+](=O)([O-])N4CCOCC4)ccc3o1)N2 (stereo not drawn) -1.21%
CC1=C(C(=O)N(C)c2ccccc2C)C(c2ccccc2Br)N=C(Nc2nc3ccccc3o2)N1 (stereo not drawn) -20.2%
Cc1ccc(C2N=C(Nc3nc4ccccc4o3)NC3=C2C(=O)CCC3)s1 (stereo not drawn) -21.2%
O=C1CCCC2N=C(Nc3nc4ccccc4o3)CC(c3ccccc3Cl)C12 (stereo not drawn) 3.86%
CC1(C)CC(=O)C2=C(C1)NC(Nc1nc3ccccc3o1)=NC21CCCCC1 -16.9%
CC1=C(C(=O)Nc2nc3ccccc3s2)C2(CCCC2)N=C(Nc2nc3ccccc3o2)N1 -10.2%
O=C1CCCC2=C1C(c1[nH]ncc1Cl)NC(=NCc1cccs1)N2 (stereo not drawn) 0.544%
O=C1CCCC2=C1C(c1[nH]ncc1Cl)NC(=NCCc1ccc(O)cc1)N2 (stereo not drawn) 3.03%
Cn1cccc1CN=C1NC2=C(C(=O)CCC2)C(c2[nH]ncc2Cl)N1 (stereo not drawn) -1.27%
O=C1CCCC2=C1C(c1ccccc1Cl)N=C(c1ccccn1)N2 (stereo not drawn) -3.03%
CC1=C(C(=O)NC2CCCC2)C(c2[nH]ncc2Cl)N=C(Nc2nc3ccccc3o2)N1 (stereo not drawn) -7.46%

Potency, active:
CC1=C(C(=O)Nc2nncs2)C(c2[nH]ncc2Cl)N=C(Nc2nc3ccccc3o2)N1 (stereo not drawn) 12.2 µM
